Results taken from PubChem BioAssay (NCATS).
Several values for one entry are separate records, joined by “and”; a condition that tells them apart may be missing. Equal values may be shown once. A number with no mark means an inactive call. Results filed as inconclusive are left out. Where a call stands in place of a potency, no number is given. Activity calls are given as the source filed them. Unless noted, the call rests on the fitted dose curve; in most records, active means well fitted curve in the direction sought with a large enough effect; inconclusive means small, poorly fitted or top-dose-only effect, or another doubt; inactive means no such curve, though single readings can be large; an effect the other way counts as inactive or inconclusive.

Tests used:
[1] = AP1 Signaling Pathway (AID 357; active means well fitted curve in either direction with a large enough effect, not every such curve was filed as active;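 further: ME-180 reporter cells stimulated with EGF at its EC50 level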); details: ME-180 AP-1-bla reporter, EGF-induced, beta-lactamase ratio, 5 h; at 7.69 µM (top of the series) unless noted
How it was run: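 Cells are seeded overnight, exposed to compound titrations and an EC50 level of EGF for 5 hours at 37 °C, then loaded with CCF4 dye for 2.5 hours. Beta-lactamase activity under the AP-1 element is read as a blue/green ratio.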

[2] = target: Cytochrome P450 1A2 (Homo sapiens) (UniProt P05177); experiment: p450-cyp1a2 (AID 410; calls by dose curve; further: potency means the concentration at half of the fitted maximal effect)
Chain of Cytochrome P450 1A2 (Homo sapiens) (P05177 whole entry, looked up): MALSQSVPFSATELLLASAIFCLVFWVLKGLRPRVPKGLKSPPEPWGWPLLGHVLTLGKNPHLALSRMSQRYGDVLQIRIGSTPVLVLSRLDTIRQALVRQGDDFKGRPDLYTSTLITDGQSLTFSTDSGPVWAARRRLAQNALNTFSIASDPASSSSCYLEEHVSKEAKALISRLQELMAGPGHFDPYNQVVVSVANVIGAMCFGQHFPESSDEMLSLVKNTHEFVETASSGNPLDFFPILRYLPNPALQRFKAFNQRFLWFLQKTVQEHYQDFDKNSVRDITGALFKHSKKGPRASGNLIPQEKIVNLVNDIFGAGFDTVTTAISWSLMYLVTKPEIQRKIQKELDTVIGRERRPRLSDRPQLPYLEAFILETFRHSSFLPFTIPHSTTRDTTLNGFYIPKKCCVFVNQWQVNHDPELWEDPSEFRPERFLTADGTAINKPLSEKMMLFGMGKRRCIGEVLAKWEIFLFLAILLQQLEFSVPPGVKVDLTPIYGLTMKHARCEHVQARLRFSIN
How it was run: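 Inhibition was calculated relative to 57 uM furafylline (full inhibition). The reaction used human CYP1A2 at 20nM with Luciferin-ME at its Km, 100uM, driven by an NADPH-regenerating system for 60 min at room temperature.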

[3] = NFAT Signaling Pathway (AID 444; active means well fitted curve in either direction with a large enough effect, not every such curve was filed as active;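 further: carbachol stimulus at about its EC50 of 1 µM final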); details: Jurkat NFAT-bla M1, carbachol, beta-lactamase ratio, 5 h; at 7.69 µM (top of the series) unless noted
How it was run: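 Jurkat cells carrying an NFAT-driven β-lactamase reporter and co-transfected muscarinic M1 receptor were treated with compound plus carbachol (1 uM final, an EC50 level) for 5 h at 37 °C. CCF4 loading followed for 1 h at RT; 460/530 nm ratio gave %activity.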

[4] = Stat Signaling Pathway (AID 446; active means well fitted curve in either direction with a large enough effect, not every such curve was filed as active;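 further: ME-180 cervical cancer cells given 40 pM IL-6 alongside compound; SIE-controlled beta-lactamase reporter measured as 460/530 nm FRET emission ratio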); details: ME-180 SIE beta-lactamase reporter, IL-6 stimulated, 5 h; at 7.69 µM (top of the series) unless noted
How it was run: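 ME-180 cells carrying a SIE-driven beta-lactamase reporter are stimulated with 40 pM IL-6 for 5 h at 37C in the presence of compound. The 460/530 nm FRET substrate ratio is read after 2.5 h at RT. Data are normalised to 300 pM IL-6 and to 125 nM JAK inhibitor controls.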

[5] = target: Glucocorticoid receptor (Homo sapiens) (UniProt P04150); experiment: GR-GFP Redistribution (AID 450;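 active means compounds whose dose series gives a full or clear partial fitted curve of increased nuclear translocation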; further: potency means the concentration at half of the fitted maximal effect); details: U2OS GR-GFP nuclear translocation, laser cytometry, 2 h
[6] = target: Glucocorticoid receptor (Homo sapiens) (UniProt P04150); experiment: GR-EFC Redistribution (AID 451; calls by dose curve; further: potency means the concentration at half of the fitted maximal effect); details: CHO-K1 GR-EFC translocation, beta-gal luminescence, 2 h
How it was run: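 CHO-K1 cells stably expressing nuclear-localized β-gal enzyme acceptor and GR fused C-terminally to the enzyme donor fragment; ligand-driven nuclear translocation restores β-gal by complementation. Compounds titrated up to 46 uM final, 2 h at 37 °C; luminescence read.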

[7] = target: 3',5'-cyclic-AMP phosphodiesterase 4B (Homo sapiens) (UniProt Q07343); experiment: qHTS Assay for Inhibitors of PDE-IV (AID 607; active means well fitted activation curve with a large enough effect in the main read-out, with a control signal flat, not every such curve was filed as active)
Chain of 3',5'-cyclic-AMP phosphodiesterase 4B (Homo sapiens) (Q07343 whole entry, looked up): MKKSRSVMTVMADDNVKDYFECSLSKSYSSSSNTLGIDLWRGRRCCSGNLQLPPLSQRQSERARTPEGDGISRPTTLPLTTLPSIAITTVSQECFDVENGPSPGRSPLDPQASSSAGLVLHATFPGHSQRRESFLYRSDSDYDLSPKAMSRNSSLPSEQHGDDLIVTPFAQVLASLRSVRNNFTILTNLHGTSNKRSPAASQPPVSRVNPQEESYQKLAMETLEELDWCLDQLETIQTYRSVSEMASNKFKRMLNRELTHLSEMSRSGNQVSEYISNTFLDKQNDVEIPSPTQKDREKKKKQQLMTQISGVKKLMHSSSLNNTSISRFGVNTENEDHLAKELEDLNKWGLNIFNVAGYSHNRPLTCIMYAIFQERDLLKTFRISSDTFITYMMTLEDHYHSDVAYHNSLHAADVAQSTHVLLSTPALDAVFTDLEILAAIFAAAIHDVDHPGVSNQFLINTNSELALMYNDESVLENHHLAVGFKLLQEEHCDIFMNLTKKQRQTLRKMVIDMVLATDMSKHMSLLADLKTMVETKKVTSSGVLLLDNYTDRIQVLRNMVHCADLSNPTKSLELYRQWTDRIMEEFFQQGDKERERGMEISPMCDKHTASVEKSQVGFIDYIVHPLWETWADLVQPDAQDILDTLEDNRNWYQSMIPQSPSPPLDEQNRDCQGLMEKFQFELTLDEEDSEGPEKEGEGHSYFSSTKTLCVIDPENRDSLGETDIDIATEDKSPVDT
How it was run: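 HEK293 ACTOne cells with CNG channel (1000/well), endogenous PDE4; membrane potential dye, compounds up to 22.9 uM final. Fluorescence Ex 535/Em 590; RO 20-1724 (100 uM final) as reference.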

[8] = target: Guanine nucleotide-binding protein G(i) subunit alpha-1 (Homo sapiens) (UniProt P63096); experiment: qHTS Assay for Inhibitors of RGS12 GoLoco Motif Activity (Green Fluorophore) (AID 879);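 further: negative values mean loss of peptide binding seen as reduced polarization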
Chain of Guanine nucleotide-binding protein G(i) subunit alpha-1 (Homo sapiens) (P63096 whole entry, looked up): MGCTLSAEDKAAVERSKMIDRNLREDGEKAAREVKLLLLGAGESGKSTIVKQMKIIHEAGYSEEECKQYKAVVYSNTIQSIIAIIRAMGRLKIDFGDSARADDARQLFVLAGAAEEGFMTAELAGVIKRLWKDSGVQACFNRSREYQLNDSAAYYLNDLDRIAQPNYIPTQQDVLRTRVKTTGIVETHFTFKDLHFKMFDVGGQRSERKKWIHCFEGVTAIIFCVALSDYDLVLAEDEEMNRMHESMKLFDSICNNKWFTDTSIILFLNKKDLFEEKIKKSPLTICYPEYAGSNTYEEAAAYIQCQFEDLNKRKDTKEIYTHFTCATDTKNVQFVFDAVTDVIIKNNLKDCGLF
How it was run: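 Fluorescence polarization assay: 50 nM Gαi1 with 10 nM FITC-labeled RGS12 GoLoco peptide in 10 mM Tris pH 7.5, 150 mM NaCl, 0.1 mM GDP, 0.05% NP40, 10 min at room temperature with compound.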

[9] = target: Cytochrome P450 3A4 (Homo sapiens) (UniProt P08684); experiment: qHTS Assay for Activators of Cytochrome P450 3A4 (AID 885); further: nearly all actives have a fitted effect of over 65% in size
How it was run: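 Human CYP3A4 (20 nM) with Luciferin-PPXE at 25 uM (its KM) in 200 mM KPO4; 10 min compound preincubation, then NADPH regeneration and 60 min reaction at RT. Luciferin read by luminescence; normalized to 57 uM ketoconazole full inhibition.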

[10] = qHTS Assay for Identification of Small Molecule Agonists for Thrombopoietin (TPO) Signaling Pathway (AID 917)
How it was run: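 Luminescence from a Glycoprotein IIb promoter–driven luciferase reporter served as read-out in murine Ba/F3 cells carrying the human TPO receptor. Cells, deprived of IL-3 overnight, received compounds with 26 pM TPO and were incubated 24 hrs at 37 C.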

[11] = target: Muscarinic acetylcholine receptor M1 (Rattus norvegicus) (UniProt P08482); experiment: qHTS Assay for Antagonists of Acetylcholine Muscarinic M1 Receptor: Kinetic Measurement of Intracellular Calcium Response (AID 943); further: nearly all actives have a fitted effect of over 75% in size; further: potency means the concentration at half of the fitted maximal effect;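 on activity change, negative = inhibition: Fluo-4 calcium signal as peak divided by basal fluorescence over 4 min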
Chain of Muscarinic acetylcholine receptor M1 (Rattus norvegicus) (P08482 whole entry, looked up): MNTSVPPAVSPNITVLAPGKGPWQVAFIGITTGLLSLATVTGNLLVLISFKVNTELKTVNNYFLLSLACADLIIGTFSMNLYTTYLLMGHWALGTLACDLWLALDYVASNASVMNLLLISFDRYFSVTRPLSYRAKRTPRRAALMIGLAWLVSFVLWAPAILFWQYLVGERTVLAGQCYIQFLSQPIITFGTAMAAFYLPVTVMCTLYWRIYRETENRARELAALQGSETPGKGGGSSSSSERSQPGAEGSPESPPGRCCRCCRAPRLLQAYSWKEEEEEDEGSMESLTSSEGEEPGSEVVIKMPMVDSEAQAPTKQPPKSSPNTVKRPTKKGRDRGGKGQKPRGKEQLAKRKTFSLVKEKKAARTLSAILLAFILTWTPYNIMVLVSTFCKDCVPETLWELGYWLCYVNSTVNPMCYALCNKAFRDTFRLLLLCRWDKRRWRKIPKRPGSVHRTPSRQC
How it was run: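 Intracellular calcium flux, recorded with Fluo-4 in a kinetic plate reader, served as signal; the response to carbachol at EC80 (100 nM final) was taken as maximal over minimal fluorescence after a 10 min compound pre-incubation in rat M1-CHO cells.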

[12] = target: Pyruvate kinase PKM (Homo sapiens) (UniProt P14618); experiment: qHTS Assay for Activators of Human Muscle Pyruvate Kinase (AID 954; active means well fitted curve in the direction sought with a large enough effect, not every such curve was filed as active)
Chain of Pyruvate kinase PKM (Homo sapiens) (P14618 whole entry, looked up): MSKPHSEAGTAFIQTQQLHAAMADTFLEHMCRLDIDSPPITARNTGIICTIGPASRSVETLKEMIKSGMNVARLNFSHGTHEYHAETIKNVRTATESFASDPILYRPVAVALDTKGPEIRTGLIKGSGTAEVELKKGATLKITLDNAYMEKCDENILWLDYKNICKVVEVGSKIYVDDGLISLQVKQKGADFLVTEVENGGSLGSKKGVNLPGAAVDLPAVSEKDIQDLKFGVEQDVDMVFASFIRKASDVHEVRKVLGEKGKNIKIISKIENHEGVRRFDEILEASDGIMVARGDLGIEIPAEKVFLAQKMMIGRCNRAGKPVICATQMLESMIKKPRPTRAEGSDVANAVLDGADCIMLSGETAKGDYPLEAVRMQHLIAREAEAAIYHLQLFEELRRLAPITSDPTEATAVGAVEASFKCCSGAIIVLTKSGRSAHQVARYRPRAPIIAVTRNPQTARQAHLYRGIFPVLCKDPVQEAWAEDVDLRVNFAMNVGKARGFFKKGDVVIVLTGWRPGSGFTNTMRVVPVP
How it was run: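 Purified human PKM2 (0.1 nM) with 0.5 mM PEP (Km) and 0.1 mM ADP in 50 mM imidazole pH 7.2, KCl, MgCl2, 1 h at room temperature; ATP formed read by coupled luciferase luminescence. Normalized to no-enzyme/110 uM thiadiazolimine inhibition; 0.3 nM enzyme column for activation.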

[13] = target: Alpha-galactosidase A (Homo sapiens) (UniProt P06280); experiment: Counterscreen for Glucocerebrosidase Inhibitors: qHTS Assay for Human alpha-Galactosidase at pH 4.5 (AID 992)
Chain of Alpha-galactosidase A (Homo sapiens) (P06280 whole entry, looked up): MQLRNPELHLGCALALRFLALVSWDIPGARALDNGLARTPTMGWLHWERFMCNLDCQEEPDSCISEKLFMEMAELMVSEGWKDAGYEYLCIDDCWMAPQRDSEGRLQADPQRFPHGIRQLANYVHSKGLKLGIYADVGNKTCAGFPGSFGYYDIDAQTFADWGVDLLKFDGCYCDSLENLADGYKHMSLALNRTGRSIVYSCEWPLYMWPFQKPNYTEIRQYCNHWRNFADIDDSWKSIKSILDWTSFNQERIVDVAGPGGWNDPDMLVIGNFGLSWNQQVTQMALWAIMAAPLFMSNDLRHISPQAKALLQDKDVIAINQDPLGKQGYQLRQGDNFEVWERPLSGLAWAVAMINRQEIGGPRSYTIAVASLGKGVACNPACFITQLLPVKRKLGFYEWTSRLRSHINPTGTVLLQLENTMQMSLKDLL
How it was run: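 Human enzyme (2 nM) with 80 uM 4-methylumbelliferyl alpha-D-galactopyranoside in 50 mM citric acid, 0.005% Tween-20, pH 4.5, 20 min at room temperature. Compounds 0.7 nM–77 uM; fluorescence Ex 365/Em 440 after pH 10 stop; AC50 from Hill fits.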

[14] = target: alpha-glucosidase (Oryza sativa, rice) (UniProt Q653V4); experiment: Counterscreen for Glucocerebrosidase Inhibitors: qHTS Assay for Rice alpha-Glucosidase at pH 5.0 (AID 997)
How it was run: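 Rice alpha-glucosidase (4 nM final) with 400 uM 4-methylumbelliferyl-alpha-D-glucopyranoside in citrate buffer pH 5.0, 20 min at room temperature, stopped at pH 10; fluorescence 365/440 nm, compounds 0.7 nM–77 uM, AC50 from Hill fits.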

[15] = target: Mitogen-activated protein kinase 10 (Mus musculus) (UniProt Q61831); experiment: JNK3 AlphaScreen Assay (AID 530; active means well fitted curve in either direction with a large enough effect, not every such curve was filed as active;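 further: kinase came from lysate of stimulated human HepG2 cells; signal reports phosphorylation of biotinylated GST-cJun 1-79 at Ser73 with 10 µM ATP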)
How it was run: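 JNK3 came from HepG2 lysates pre-activated with IL-1beta and TNF-alpha and phosphorylated biotinylated GST-cJun (1-79) at 10 uM ATP, pH 7.6, room temperature. Compounds were titrated. AlphaScreen signal used anti-phospho-cJun (Ser73) antibody.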

[16] = target: Cytochrome P450 2C9 (Homo sapiens) (UniProt P11712); experiment: qHTS Assay for Inhibitors and Substrates of Cytochrome P450 2C9 (AID 883); further: nearly all actives have a fitted effect of over 60% in size
Chain of Cytochrome P450 2C9 (Homo sapiens) (P11712 whole entry, looked up): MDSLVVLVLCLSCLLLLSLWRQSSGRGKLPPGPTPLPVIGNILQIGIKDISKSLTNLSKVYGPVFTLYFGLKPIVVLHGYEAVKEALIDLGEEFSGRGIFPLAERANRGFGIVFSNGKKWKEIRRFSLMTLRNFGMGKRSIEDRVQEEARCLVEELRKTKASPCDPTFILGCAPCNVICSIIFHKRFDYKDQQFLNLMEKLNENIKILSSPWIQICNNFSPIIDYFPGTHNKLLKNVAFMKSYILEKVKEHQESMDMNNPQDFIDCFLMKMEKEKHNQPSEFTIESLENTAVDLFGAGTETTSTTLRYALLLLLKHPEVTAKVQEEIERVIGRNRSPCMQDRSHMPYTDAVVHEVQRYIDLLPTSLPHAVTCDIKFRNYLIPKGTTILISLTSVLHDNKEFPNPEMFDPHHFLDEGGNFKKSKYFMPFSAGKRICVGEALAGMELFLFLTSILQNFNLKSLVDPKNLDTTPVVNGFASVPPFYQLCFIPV
How it was run: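 A luminogenic readout tracked human CYP2C9 (10nM) converting deoxyluciferin (100uM, at KM) in 25mM KPO4 during 60 min at 37C with regenerated NADPH. Values normalized to 57uM sulphaphenazole as complete inhibition.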

[17] = target: Cytochrome P450 2D6 (Homo sapiens) (UniProt P10635); experiment: qHTS Assay for Inhibitors and Substrates of Cytochrome P450 2D6 (AID 891); further: nearly all actives have a fitted effect of over 60% in size; further: potency means the concentration at half of the fitted maximal effect;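 on activity change, negative = inhibition: luciferin methyl ether substrate demethylated by CYP2D6 with NADPH regeneration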
Chain of Cytochrome P450 2D6 (Homo sapiens) (P10635 whole entry, looked up): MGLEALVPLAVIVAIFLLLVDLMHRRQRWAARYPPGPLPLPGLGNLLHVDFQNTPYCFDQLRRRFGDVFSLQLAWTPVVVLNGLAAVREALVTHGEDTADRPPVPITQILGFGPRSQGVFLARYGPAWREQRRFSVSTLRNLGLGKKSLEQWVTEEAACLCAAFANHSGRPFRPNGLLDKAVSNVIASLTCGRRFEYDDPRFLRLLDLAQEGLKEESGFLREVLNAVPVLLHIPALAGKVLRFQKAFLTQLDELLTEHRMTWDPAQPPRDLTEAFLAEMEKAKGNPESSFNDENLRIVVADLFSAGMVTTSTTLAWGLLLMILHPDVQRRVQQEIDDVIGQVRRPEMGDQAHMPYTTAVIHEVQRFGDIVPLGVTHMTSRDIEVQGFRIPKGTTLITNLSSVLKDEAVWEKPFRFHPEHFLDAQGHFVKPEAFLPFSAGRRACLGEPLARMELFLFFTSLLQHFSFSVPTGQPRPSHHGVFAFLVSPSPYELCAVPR
How it was run: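 Human CYP2D6 (5 nM) with 30 uM Luciferin-ME EGE (at Km) in 100 mM KPO4, compound preincubated 10 min, then NADPH regeneration system for 60 min at room temperature. Luciferin read by luminescence; normalized to 1.43 uM quinidine.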

[18] = target: Cytochrome P450 2C19 (Homo sapiens) (UniProt P33261); experiment: qHTS Assay for Inhibitors and Substrates of Cytochrome P450 2C19 (AID 899); further: nearly all actives have a fitted effect of over 60% in size
How it was run: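 NADPH-dependent conversion of Luciferin-H EGE (10uM, at KM) by 5nM enzyme in 50mM KPO4, 60 min at 37C following 10 min compound preincubation. Stopped with luciferin detection buffer; luminescence read after 20 min.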

[19] = target: Muscarinic acetylcholine receptor M1 (Rattus norvegicus) (UniProt P08482); experiment: qHTS Assay for Antagonists of Acetylcholine Muscarinic M1 Receptor: Measurement of IP-One Response (AID 944); further: nearly all actives have a fitted effect of over 75% in size
How it was run: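 Steps: plate transfected CHO-M1 cells overnight; add test compound, 10 min; add carbachol (200 nM, EC80) in stimulation buffer with LiCl; incubate 30 min; add labelled IP1 tracer and anti-IP1 antibody in lysis buffer; read HTRF after 10 min.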

[20] = target: Pyruvate kinase (Leishmania mexicana) (UniProt Q27686); experiment: qHTS Validation Assay for Inhibitors of Leishmania Mexicana Pyruvate Kinase (AID 945)
Chain of Pyruvate kinase (Leishmania mexicana) (Q27686 2-499 E452W): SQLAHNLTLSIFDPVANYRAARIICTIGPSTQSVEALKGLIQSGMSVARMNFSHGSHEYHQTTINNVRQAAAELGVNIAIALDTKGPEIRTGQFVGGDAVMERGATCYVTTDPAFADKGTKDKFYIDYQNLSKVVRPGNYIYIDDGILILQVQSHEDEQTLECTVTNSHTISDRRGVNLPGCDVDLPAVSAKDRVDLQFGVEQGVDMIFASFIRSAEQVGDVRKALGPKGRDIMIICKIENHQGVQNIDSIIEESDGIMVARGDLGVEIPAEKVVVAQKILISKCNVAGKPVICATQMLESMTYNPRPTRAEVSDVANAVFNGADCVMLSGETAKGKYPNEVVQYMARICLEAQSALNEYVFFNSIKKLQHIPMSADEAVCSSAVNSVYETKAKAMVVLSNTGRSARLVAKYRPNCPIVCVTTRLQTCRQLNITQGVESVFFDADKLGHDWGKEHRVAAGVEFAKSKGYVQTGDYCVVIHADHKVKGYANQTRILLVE
How it was run: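 An endpoint luciferase assay: 0.2 nM LmPYK E451W turns over 0.5 mM PEP with 0.1 mM ADP for 1 h at room temperature, pH 7.2, before PKLight addition. Values are normalized to DMSO-only wells.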

SMILES | activity change, negative = inhibition [1] | Potency [2] | activity change, negative = inhibition [3] | activity, negative = inhibition [4] | Potency [5] | Potency [6] | Potency [7] | outcome [8] | Potency [9] | outcome [10] | Potency [11] | outcome [12] | outcome [13] | Potency [14] | Potency [15] | Potency [16] | Potency [17] | Potency [18] | Potency [19] | outcome [20]
Nc1nc(SCc2ccc([N+](=O)[O-])cc2)c2ncn([C@@H]3O[C@@H](CO)[C@@H](O)[C@H]3O)c2n1 | -11.9% [at 38 µM] | inactive | 0.367% [at 38 µM] | -17% [at 38 µM] | > 46 µM | > 46 µM | inactive | inactive | inactive | inactive | 25.1 µM (active) | inactive | inactive | inactive | – | – | – | – | – | –
O=c1[nH]c(=O)n([C@H]2C[C@H](O)[C@H](CO)O2)cc1Br | 14.9% [at 38 µM] | inactive | 2.6% [at 38 µM] | 4.48% [at 38 µM] | – | – | inactive | – | – | – | – | – | – | – | inactive | inactive | inactive | inactive | – | –
N[C@@H](C(=O)O)[C@H](O)C(=O)O | -4.8% [at 38 µM] | inactive | -3.19% [at 38 µM] | 8.48% [at 38 µM] | > 46 µM | > 46 µM | inactive | – | – | – | – | – | – | – | – | inactive | inactive | inactive | – | –
CC1(C)CCC(NC(=O)[C@H](N)CCC(=O)O)CC1 | 5.34% [at 38 µM] | inactive | 2.47% [at 38 µM] | -7.41% [at 38 µM] | > 46 µM | > 46 µM | inactive | – | – | inactive | inactive | inactive | inactive | inactive | – | – | – | – | inactive | inactive
CNc1ncnc2c1ncn2[C@H]1C[C@@H](OP(=O)(O)O)[C@H](COP(=O)(O)O)O1 | -5.54% [at 38 µM] | inactive | 5.84% [at 38 µM] | -2.5% [at 38 µM] | > 46 µM | > 46 µM | inactive | inactive | – | inactive | – | inactive | inactive | – | – | – | – | – | inactive | inactive
CN(CCc1ccccn1)c1ccc2c(c1)Cc1ccccc1-2 | -10.1% | 0.631 µM (active) | -13.8% | 7.42% | – | > 9.22 µM | inactive | – | inactive | – | – | – | – | – | inactive | – | 3.16 µM (active) | – | – | –
O=C(O)[C@H]1C[C@H](C(=O)O)N1 | -0.354% [at 38 µM] and 2.92% [at 38 µM] | inactive | 3.19% [at 38 µM] and 0.467% [at 38 µM] | -10.2% [at 38 µM] | > 46 µM | > 46 µM | inactive | inactive | – | inactive | inactive | inactive | inactive | inactive | – | inactive | inactive | inactive | inactive | inactive
C[C@@H](C(=O)O)c1ccc(C[C@@H]2CCCC2=O)cc1 | 14.5% [at 38 µM] | inactive | 11.1% [at 38 µM] | 8.58% [at 38 µM] | – | – | inactive | inactive | – | inactive | – | inactive | inactive | inactive | inactive | – | – | inactive | inactive | inactive
COc1cc([C@H](O)C(=O)O)ccc1O | 5.25% [at 38 µM] | inactive | -1.26% [at 38 µM] | 4.86% [at 38 µM] | > 46 µM | > 46 µM | inactive | – | – | inactive | inactive | inactive | inactive | inactive | – | – | – | – | inactive | inactive
[N-]=[N+]=Nc1ccc(C(=O)CSC[C@@H](NC(=O)CC[C@@H](N)C(=O)O)C(=O)NCC(=O)O)cc1 | -0.0447% [at 38 µM] | inactive | -3.2% [at 38 µM] | 10.6% [at 38 µM] | > 46 µM | > 46 µM | inactive | inactive | – | inactive | inactive | inactive | inactive | inactive | – | – | – | – | inactive | inactive
CCCCC[C@H](CC(=O)NO)C(=O)N[C@@H](C(=O)N1CCC[C@H]1CO)C(C)C | 26.8% [at 38 µM] | inactive | 6.72% [at 38 µM] | 7.77% [at 38 µM] | > 46 µM | > 46 µM | inactive | inactive | – | – | inactive | inactive | inactive | inactive | – | – | – | inactive | inactive | –
